Measured values taken from PubChem BioAssay (EPA / NIEHS).
The source made the active and inactive calls. How the source made its calls: active means hit-call score of the fitted dose curve at least 0.9, where 1 is the maximum; inactive means score below 0.9.

experiment: ATG_ERE_CIS: Attagene CIS-FACTORIAL HepG2 Assay for Estrogen Response Element (ERE) (AID 2282940); details: HepG2 ERE cis-reporter, Attagene RNA transcript; actives raise or lower the signal
Method: ATG_CIS is a cell-based, multiplexed-readout assay that uses HepG2, a human liver cell line, with measurements taken at 24 hours after chemical dosing in a 24-well plate.ATG_ERE_CIS is one of 52 assay component(s) measured or calculated from the ATG_CIS assay. It is designed to make measurements of mRNA induction, a form of inducible reporter, as detected with fluorescence intensity signals by Reverse transcription polymerase chain reaction (RT-PCR) and Capillary electrophoresis technology.Data from the assay component ATG_ERE_CIS was analyzed into 1 assay endpoint. This assay endpoint, ATG_ERE_CIS, was analyzed with bidirectional fitting relative to DMSO as the negative control and baseline of activity. Using a type of inducible reporter, measures of mRNA for gain or loss-of-signal activity can be used to understand the reporter gene at the transcription factor-level as they relate to the gene ESR1. Furthermore, this assay endpoint can be referred to as a primary readout, because this assay has produced multiple assay endpoints where this one serves a reporter gene function. To generalize the intended target to other relatable targets, this assay endpoint is annotated to the nuclear receptor intended target family, where the subfamily is steroidal.
Human liver HepG2 cells are transiently transfected with multiple reporter transcription units (MRTUs) in 6-well plates using FuGene 6 reagent (Roche; 3 ml FuGene/1 mg DNA). The MRTU constructs are regulated by a cis-regulating element (promoter). […] A major difference between the CIS and TRANS system is that in CIS activities of endogenous TFs are measured, whereas the TRANS assay evaluates changes in activities of exogenous, chimeric NR-Gal4 proteins. […] At the end of 24 hour incubation, total RNA was isolated using TriZol reagent (Invitrogen). The isolated RNA is then reverse-transcribed using oligo(dT) primer and Mo-MLV reverse transcriptase (Invitrogen) with DNAse I (Ambion) treatment for 30 min. The one-tenth of the produced cDNA was amplified by PCR using Taq DNA polymerase (Invitrogen) and two reporter sequence-specific primers. The PCR products were fluorescently labeled by primer extension with 6-arboxyfluorescein (6-FAM) 5'-labeled reporter sequence-specific primer (2 min at 95 C, 20 s at 68 C and 10 min at 72 C) and these products were digested with 5U of HpaI (New England Biolabs) for 2h at 37 C. The fragments were purified using Qiaquick PCR columns (Qiagen), analyzed on an ABI 3130xL genetic analyzer (Applied Biosystems) with peak positions identified by using a set of X-rhodamine (ROX)-labeled MapMarker1000 molecular weight standards (BioVentures). The raw capillary electrophoresis data was processed using Attagraph software (Attagene).

Q: With `CCCCCCCCCl` as the compound, how does the outcome read?
A: inactive

Q: For `COc1cc(OC)nc(NC(=O)NS(=O)(=O)c2ncccc2C(=O)N(C)C)n1`, which outcome is on record?
A: inactive

Q: With `O=[N+]([O-])c1c(Cl)c(Cl)cc(Cl)c1Cl` as the compound, how does the outcome read?
A: inactive

Q: With `CC(=[OH+])/C=C(/C)[O-].CC(=[OH+])/C=C(/C)[O-].CC(=[OH+])/C=C(/C)[O-].[Fe]` as the compound, how does the outcome read?
A: inactive

Q: With `O=C1CCCN1` as the compound, how does the outcome read?
A: inactive

Q: For `CCN(CC)C(=O)Cl`, which AC50 is on record?
A: 27.7 µM (active)

Q: For `O=C(Nc1ccc2[nH]ccc2c1)c1cc2cc(F)ccc2n1Cc1cccc(F)c1`, which outcome is on record?
A: inactive

Q: Which outcome does the source give for `ClCc1cccnc1` here?
A: inactive

Q: Which outcome does the source give for `O=[N+]([O-])c1ccc(O)c([N+](=O)[O-])c1` here?
A: inactive

Q: With `CC1(C)CCC(Cc2ccc(Cl)cc2)C1(O)Cn1cncn1` (stereo not given) as the compound, how does the AC50 read?
A: 7.52 µM (active)

Q: With `CCOP(=O)(CN(CCO)CCO)OCC` as the compound, how does the outcome read?
A: inactive

Q: With `Nc1cccc2ccccc12` as the compound, how does the outcome read?
A: inactive

Q: Which outcome does the source give for `CC(C)(C)c1cc(O)ccc1O` here?
A: inactive

Q: With `N#Cc1ccccn1` as the compound, how does the outcome read?
A: inactive

Q: For `Clc1ccc(C2(Cn3cncn3)CC(Br)CO2)c(Cl)c1` (stereo not given), which AC50 is on record?
A: 2.54 µM (active)

Q: For `c1ccc(N=NNc2ccccc2)cc1`, which AC50 is on record?
A: 26.3 µM (active)

Q: Which outcome does the source give for `CCNc1nc(NC(C)(C)C)nc(SC)n1` here?
A: inactive

Q: With `CC(C#N)CCC#N` (stereo not given) as the compound, how does the outcome read?
A: inactive

Q: With `O=C(NCO)NCO` as the compound, how does the AC50 read?
A: 54.5 µM (active)

Q: For `[O-][Cl+2]([O-])O`, which outcome is on record?
A: inactive

Q: Which outcome does the source give for `CCCCCCCCC(=O)NCc1ccc(O)c(OC)c1` here?
A: inactive

Q: With `CCCCC(CC)CO[N+](=O)[O-]` (stereo not given) as the compound, how does the outcome read?
A: inactive

Q: With `CCC(=O)c1ccccc1` as the compound, how does the outcome read?
A: inactive

Q: For `CCOC(=O)CP(=O)(OCC)OCC`, which outcome is on record?
A: inactive

Q: With `CC(=O)C=C(C)C` as the compound, how does the outcome read?
A: inactive

Q: With `CC1(C)Cc2cccc(O)c2O1` as the compound, how does the outcome read?
A: inactive

Q: With `CC(=O)[O][Hg][c]1ccccc1` as the compound, how does the outcome read?
A: inactive

Q: With `CN(CCCC(=O)c1cccnc1)N=O` as the compound, how does the outcome read?
A: inactive

Q: Which outcome does the source give for `N#CN=C(N)N` here?
A: inactive

Q: With `CC(C)c1ccc(CO)cc1` as the compound, how does the outcome read?
A: inactive

Q: For `Cn1sc(Cl)cc1=O`, which outcome is on record?
A: inactive

Q: Which AC50 does the source give for `O=C(OC1CCCCC1)c1ccccc1C(=O)OC1CCCCC1` here?
A: 29.2 µM (active)

Q: For `Clc1ccc(COC(Cn2ccnc2)c2ccc(Cl)cc2Cl)cc1` (stereo not given), which outcome is on record?
A: inactive

Q: For `NC(=S)Nc1ccccc1`, which AC50 is on record?
A: 39.2 µM (active)

Q: For `Cc1cc(=O)[nH]o1`, which outcome is on record?
A: inactive

Q: Which AC50 does the source give for `C=CC#N` here?
A: 71.5 µM (active)

Q: Which outcome does the source give for `C=C(C)C#N` here?
A: inactive

Q: For `Nc1cccc(Cl)c1`, which outcome is on record?
A: inactive

Q: For `CC(C)(OO)c1ccccc1`, which outcome is on record?
A: inactive

Q: For `O=C(O)Cc1ccccc1`, which outcome is on record?
A: inactive
